From PubChem BioAssay (NCI)
This is part of a sample that, as a whole, favours compounds with a hit. Of some 83,000 tested, about 20% had one in any assay.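 Percent growth is the endpoint: 0 to 100 indicates growth inhibition (40 means 60% inhibition), 0 means no net growth, and negative values indicate cell death.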 Unmarked numbers belong to inactive results. The source made the active and inactive calls. The calls were made as follows: active = growth percent below 10; inactive = the rest.

Columns and labels:
Test in all cases: NCI-60 one-dose screen, 48 h (100 = growth as untreated, 0 = no growth, -100 = all killed)
Settings in all cases: 10 µM unless noted
SK-MEL-2 melanoma = tested on: SK-MEL-2 melanoma
EKVX NSCLC = tested on: EKVX NSCLC
SN12C renal = tested on: SN12C renal
UO-31 renal = tested on: UO-31 renal
TK-10 renal = tested on: TK-10 renal
ACHN renal = tested on: ACHN renal
CAKI-1 renal = tested on: CAKI-1 renal
A498 renal = tested on: A498 renal
CCRF-CEM leukemia = tested on: CCRF-CEM leukemia
MOLT-4 leukemia = tested on: MOLT-4 leukemia

SMILES | growth (SK-MEL-2 melanoma) | growth (EKVX NSCLC) | growth (SN12C renal) | growth (UO-31 renal) | growth (TK-10 renal) | growth (ACHN renal) | growth (CAKI-1 renal) | growth (A498 renal) | growth (CCRF-CEM leukemia) | growth (MOLT-4 leukemia)
COC(=O)[C@H]1CCCN1C[C@@H](O)CN1C(=O)/C(=C\c2cc(OC)c(OC)c(OC)c2)c2ccccc21 | 94.3% | 104% | 98.2% | 82.1% | 102% | 105% | 93.1% | 113% | 93.9% | 81.6%
Cc1c(-n2nnc(-c3nc4ccccc4s3)c2N)c(=O)n(-c2ccccc2)n1C | 107% | 101% | 108% | 73.9% | 109% | 100% | 87% | 112% | 107% | 98.3%
CC(=O)Cc1nsc(NC(=O)c2cc(-c3cc(Cl)cc(Cl)c3)oc2C)n1 | 102% | 97.3% | 98.8% | 81% | 130% | 105% | 90.8% | 103% | 103% | 96.7%
Cc1ccc(-c2cc(-c3ccc(Cl)cc3)nc(NC(=O)c3cccnc3)n2)cc1 | 109% | 102% | 103% | 79% | 115% | 103% | 94.2% | 111% | 106% | 93.2%
COc1ccc(-c2nc(SCC(C)C)nc(N/N=C\c3ccc(F)cc3)c2C#N)cc1 | 104% | 93.9% | 78.6% | 67.2% | 81.5% | 30.3% | 91.1% | 74.4% | 82.3% | 88.2%
CN(C)Cc1ccc(NC(=O)c2cncc(C#Cc3cnc(N)c4ncccc34)c2)cc1F | 88.6% | 93.4% | 86.4% | 108% | 141% | 61.1% | 87.7% | 73.9% | 4.73% (active) | 76.3%
COC(=O)c1c2c(c(C)[n+]([O-])c1C)C(=O)C=C(NCc1ccc(Br)cc1)C2=O | -54% (active) | -85.3% (active) | -77.7% (active) | -85.8% (active) | 2.5% (active) | -73.2% (active) | -25.7% (active) | -86.4% (active) | -12.6% (active) | -21.7% (active)
COc1ccc(-c2csc(N(C(=O)N3CCN(c4cc5c(cc4F)c(=O)c(C(=O)O)cn5C4CC4)CC3)c3ccccc3)n2)cc1 | 0.424% (active) | 15.8% | 6.41% (active) | 4.2% (active) | 32.1% | -62.5% (active) | 6% (active) | 3.67% (active) | 24.9% | 16%
O=C1c2cccc3cccc(c23)C(=O)N1N1C(=O)c2cccc3c(N4CCOCC4)ccc(c23)C1=O | 107% | 94.1% | 88.8% | 68.7% | 141% | 95% | 87.4% | 64.3% | 122% | 108%
N#CCSc1nnc2n(Cc3ccccc3)c(=O)c3c4c(sc3n12)CCCC4 | 96% | 94.1% | 96.8% | 76.2% | 103% | 106% | 86.2% | 93.4% | 86.5% | 90.7%
c1ccc(CNc2c3ccccc3nc3ccccc23)cc1 | 60.8% | 48.1% | 37.5% | 23.8% | 48.7% | 18.1% | 33.1% | 16.6% | 39% | 15.5%
O=C(CSc1nc2ccc([N+](=O)[O-])cc2[nH]1)Nc1cccc(C(F)(F)F)c1 | -5.5% (active) | 23.9% | 9.37% (active) | 8.44% (active) | 25.1% | 16% | 1.15% (active) | -6.75% (active) | 19% | 8.77% (active)
CC(C)(C)n1cc(-c2ccnc(NCCNS(=O)(=O)c3cccc(F)c3)c2)c(-c2ccccc2)n1 | 105% | 70.6% | 90.1% | 67% | 105% | 99.5% | 90.4% | 27.1% | 93.8% | 74.4%
COc1ccc2c(O)c(/C=C3\N=Nc4ccccc43)oc2c1C[C@@H]1CCNC[C@H]1F | 96.9% | 64.5% | 67.7% | 50.5% | 84.2% | 61.3% | 64.8% | 57.9% | -16.3% (active) | 68%
